Where two headings read alike, the source gives them in different places.
What was measured:
Set-up in all cases: species or system human, MV4-11 + K-562 + COLO205 + SK-N-BE2 + OVCAR-8
CLK1 = details: read-out: apparent Kd, n = 1
CLK4 = details: read-out: apparent Kd, n = 1
CSNK1A1 = details: read-out: apparent Kd, n = 1
DYRK1A = details: read-out: apparent Kd; compound concentrations:100 nM and 1000 nM (sheet 'Samples'); n = 1
MAP3K5 = details: read-out: apparent Kd; compound concentrations:100 nM and 1000 nM (sheet 'Samples'); n = 1
MAP3K6 = details: read-out: apparent Kd; compound concentrations:100 nM and 1000 nM (sheet 'Samples'); n = 1
NUAK1 = details: read-out: apparent Kd; compound concentrations:100 nM and 1000 nM (sheet 'Samples'); n = 1
NUAK2 = details: read-out: apparent Kd; compound concentrations:100 nM and 1000 nM (sheet 'Samples'); n = 1
PDGFRB = details: read-out: apparent Kd; compound concentrations:100 nM and 1000 nM (sheet 'Samples'); n = 1
PI4KB = details: read-out: apparent Kd; compound concentrations:100 nM and 1000 nM (sheet 'Samples'); n = 1
PKN2 = details: read-out: apparent Kd; compound concentrations:100 nM and 1000 nM (sheet 'Samples'); n = 1
PRKD2 = details: read-out: apparent Kd; compound concentrations:100 nM and 1000 nM (sheet 'Samples'); n = 1
PRKD3 = details: read-out: apparent Kd; compound concentrations:100 nM and 1000 nM (sheet 'Samples'); n = 1
RPS6KA1 = details: read-out: apparent Kd; compound concentrations:100 nM and 1000 nM (sheet 'Samples'); n = 1
RPS6KA6 = details: read-out: apparent Kd; compound concentrations:100 nM and 1000 nM (sheet 'Samples'); n = 1
RPS6KB1 = details: read-out: apparent Kd; compound concentrations:100 nM and 1000 nM (sheet 'Samples'); n = 1
CIT = details: read-out: apparent Kd, compound concentrations: 100 nM and 1000 nM (sheet 'Samples'), n = 1
CSNK1D = details: read-out: apparent Kd, compound concentrations: 100 nM and 1000 nM (sheet 'Samples'), n = 1
CSNK1E = details: read-out: apparent Kd, compound concentrations: 100 nM and 1000 nM (sheet 'Samples'), n = 1
MAPK14 = details: read-out: apparent Kd, compound concentrations: 100 nM and 1000 nM (sheet 'Samples'), n = 1
MAPKAPK2 = details: read-out: apparent Kd, compound concentrations: 100 nM and 1000 nM (sheet 'Samples'), n = 1
PKN3 = details: read-out: apparent Kd; compound concentrations: 100 nM and 1000 nM (sheet 'Samples'), CATDS: 0.10775551436498899; n = 1
EIF2AK1 = details: read-out: apparent Kd; compound concentrations: 100 nM and 1000 nM (sheet 'Samples'), CATDS: 4.8293070245640599E-2; n = 1
FER = details: read-out: apparent Kd; compound concentrations: 100 nM and 1000 nM (sheet 'Samples'), CATDS: 4.7949039435888803E-2; n = 1
GAK = details: read-out: apparent Kd; compound concentrations: 100 nM and 1000 nM (sheet 'Samples'), CATDS: 0.152402490696291; n = 1
IGF1R = details: read-out: apparent Kd; compound concentrations: 100 nM and 1000 nM (sheet 'Samples'), CATDS: 5.4863623433827502E-2; n = 1
INSR = details: read-out: apparent Kd; compound concentrations: 100 nM and 1000 nM (sheet 'Samples'), CATDS: 6.5997959622395005E-2; n = 1
MAPK10 = details: read-out: apparent Kd, compound concentrations: 100 nM and 1000 nM (sheet 'Samples'), n = 1
MAPK8 = details: read-out: apparent Kd; compound concentrations: 100 nM and 1000 nM (sheet 'Samples'), CATDS: 0.131985587437009; n = 1
MAPK9 = details: read-out: apparent Kd, compound concentrations: 100 nM and 1000 nM (sheet 'Samples'), n = 1
PTK2B = details: read-out: apparent Kd; compound concentrations: 100 nM and 1000 nM (sheet 'Samples'), CATDS: 8.3393690442652907E-2; n = 1
TNK1 = details: read-out: apparent Kd; compound concentrations: 100 nM and 1000 nM (sheet 'Samples'), CATDS: 0.131122015547642; n = 1
TTK = details: read-out: apparent Kd; compound concentrations: 100 nM and 1000 nM (sheet 'Samples'), CATDS: 6.1430797612991001E-2; n = 1
DDR1 = details: read-out: apparent Kd; compound concentrations: 100 nM and 1000 nM (sheet 'Samples'), CATDS: 7.6072029759196497E-2; n = 1
DDR2 = details: read-out: apparent Kd; compound concentrations: 100 nM and 1000 nM (sheet 'Samples'), CATDS: 5.6437798094111098E-2; n = 1
NLK = details: read-out: apparent Kd; compound concentrations: 100 nM and 1000 nM (sheet 'Samples'), CATDS: 9.0409575218607804E-2; n = 1
RIPK2 = details: read-out: apparent Kd; compound concentrations: 100 nM and 1000 nM (sheet 'Samples'), CATDS: 0.128634977422559; n = 1
[1] = compound concentrations:100 nM and 1000 nM (sheet 'Samples')

C[C@@H]1CCNC(=O)c2cc3ccc(C(=O)Nc4nc5ccccc5n4CCCN(C)C)cc3n21 [BI00645435]
potency estimated from few doses (CLK1; [1]): 941 nM
potency estimated from few doses (CLK4; [1]): 931 nM
potency estimated from few doses (CSNK1A1; [1]): 1000 nM
potency estimated from few doses (DYRK1A): 2100 nM
potency estimated from few doses (MAP3K5): 2300 nM
potency estimated from few doses (MAP3K6): 1700 nM
potency estimated from few doses (NUAK1): 110 nM
potency estimated from few doses (NUAK2): 383 nM
potency estimated from few doses (PDGFRB): 1670 nM
potency estimated from few doses (PI4KB): 581 nM
potency estimated from few doses (PKN2): 1760 nM
potency estimated from few doses (PRKD2): 731 nM
potency estimated from few doses (PRKD3): 1480 nM
potency estimated from few doses (RPS6KA1): 529 nM
potency estimated from few doses (RPS6KA6): 5.39 nM
potency estimated from few doses (RPS6KB1): 106 nM

Cc1ccn2nc(-c3ccc(F)cc3)c(-c3ccncc3)c2c1.Cl [GW457859A]
potency estimated from few doses (CIT; CATDS: 0.16560503181349201): 653 nM
potency estimated from few doses (CSNK1A1; compound concentrations: 100 nM and 1000 nM (sheet 'Samples'), CATDS: 0.105298123149642): 2070 nM
potency estimated from few doses (CSNK1D; CATDS: 0.38029539442901): 165 nM
potency estimated from few doses (CSNK1E; CATDS: 0.17601881181755799): 578 nM
potency estimated from few doses (MAPK14; CATDS: 0.12679025336255401): 1200 nM
potency estimated from few doses (MAPKAPK2; CATDS: 0.125209165131694): 1240 nM
potency estimated from few doses (PKN3): 1920 nM

CCCN1CCC(c2ccc(Nc3nc(Nc4cc(F)ccc4C(N)=O)c4cc[nH]c4n3)c(OC)c2)CC1 [GSK1326255A]
potency estimated from few doses (CLK1; compound concentrations: 100 nM and 1000 nM (sheet 'Samples'), CATDS: 4.8485832065687497E-2): 1210 nM
potency estimated from few doses (CLK4; compound concentrations: 100 nM and 1000 nM (sheet 'Samples'), CATDS: 5.2281896734728002E-2): 912 nM
potency estimated from few doses (CSNK1D; CATDS: 4.52776824202724E-2): 1610 nM
potency estimated from few doses (CSNK1E; CATDS: 4.2697744465197598E-2): 2150 nM
potency estimated from few doses (EIF2AK1): 1230 nM
potency estimated from few doses (FER): 1260 nM
potency estimated from few doses (GAK): 82.5 nM
potency estimated from few doses (IGF1R): 775 nM
potency estimated from few doses (INSR): 449 nM
potency estimated from few doses (MAPK10; CATDS: 0.16896566157677501): 70.3 nM
potency estimated from few doses (MAPK8): 104 nM
potency estimated from few doses (MAPK9; CATDS: 0.113022620554471): 137 nM
potency estimated from few doses (PTK2B): 253 nM
potency estimated from few doses (TNK1): 106 nM
potency estimated from few doses (TTK): 548 nM

Nc1nccc(-c2c(-c3ccc(F)cc3)ncn2C2CCN(CC(F)(F)F)CC2)n1 [SB-236560]
potency estimated from few doses (CIT; CATDS: 7.9772232901770906E-2): 168 nM
potency estimated from few doses (CSNK1A1; compound concentrations: 100 nM and 1000 nM (sheet 'Samples'), CATDS: 5.74682899523659E-2): 514 nM
potency estimated from few doses (CSNK1D; CATDS: 0.160108926806518): 41.3 nM
potency estimated from few doses (CSNK1E; CATDS: 0.10532594591196801): 87.7 nM
potency estimated from few doses (DDR1): 191 nM
potency estimated from few doses (DDR2): 559 nM
potency estimated from few doses (MAPK10; CATDS: 4.9775918057440499E-2): 1150 nM
potency estimated from few doses (MAPK14; CATDS: 0.14251472882722499): 50 nM
potency estimated from few doses (MAPK9; CATDS: 6.3726988892981506E-2): 338 nM
potency estimated from few doses (MAPKAPK2; CATDS: 0.17165135235048001): 37.1 nM
potency estimated from few doses (NLK): 123 nM
potency estimated from few doses (RIPK2): 59.8 nM

Reference: PMC11062922 (Nature Chemical Biology, 2023)
